Assay results published in the supplement of paper PMC10338343.
± gives the standard deviation.

Test system: EfPiwi piRISC loaded with piRNA #1 (26 nt)
Test: pre-steady-state target cleavage rate (min^-1); auxiliary factor: 500 nM Ephydatia muelleri Gtsf1; guide: piRNA #1 5'p-UGAGGUAGUAGGUUGUAUAGUAUCCA; MIWI and MILI are mouse PIWI proteins and EfPiwi is from a freshwater sponge; tags in brackets are library labels; higher = faster piRNA-guided slicing of the target
Experimental: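 Cleave-'n-Seq: a library of target RNAs (target site in constant flanks) at […] was incubated with 1 nM active freshwater sponge Ephydatia fluviatilis Piwi piRISC (synthetic 5'-monophosphorylated piRNA guide) with or without 500 nM EmGtsf1 at 33 °C for 1 min to 16 h. Uncleaved targets were sequenced and the pooled three trials fitted to a burst-and-steady-state model to give the pre-steady-state cleavage rate (min^-1). Sequence is the target site only. Fits with R² ≤ 0 are excluded.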

Sequence | pre-steady-state target cleavage rate
GGAGAGGAUACUAGACAACCUACUACCUCA | 0.0121 ± 0.0055
GGAGAGGAUAGUAUACUACCUACUACCUCA | 0.00274 ± 0.0027
GGAGAGCUUACUAUACAACCUACUACCUCA | 0.0193 ± 0.0089
GGAGACCAUACUAUUCAACGUACUACCUCA | 0.00247 ± 0.0019
GGAGACCUAUCUAUACAAGCUACUACGUCA | 0.00274 ± 0.0026
GGAGACGAUACUAUAGAACCUAGUACCUCA | 0.0018 ± 0.0015
GGAGUGGUUACUAUACAAGCUACUACCUCA | 0.00582 ± 0.0018
GGAGACGAUAGUUUACAACCUACUACCUCA | 0.0165 ± 0.0088
GGAGAGGAUACUAAACAACCUACUACCUGA | 0.00273 ± 0.0018
GGAGACGAUACUAUUCAACCUAGUACCUCA | 0.0035 ± 0.0018
GGAGACCUAUGUAUACAACCUACUACUCUCA | < 0.0001
GGAGAGGAUACUUUACAACCUACAACCUCA | 0.00228 ± 0.0015
GGAGAGGAUACUAUACAACCUACUACGCUCA | 0.00523 ± 0.0019
GGAGACCAUACUAUACAACCUACUUCCACA | 0.0032 ± 0.0032
GGAGAGGAAACUAUACAACCUACUACCUCA | 0.00596 ± 0.0036
GGAGACCUAACUAUACAAGCUACUACGUCA | 0.004 ± 0.0035
GGAGUGGAUUCUAUACAACCUAGUACCUCA | 0.00168 ± 0.0013
GGAGACGAUACUAUACAACGUACUACGUCA | 0.00379 ± 0.0014
GGAGACGAUACCUAUACAACCUACUACCUCA | 0.0601 ± 0.023
GGAGAGCAUACUAUACAUCCUACUACCUCA | 0.00491 ± 0.0024

Sequence | pre-steady-state target cleavage rate
GGAGUGAUACUAUACAACCUACUACCUCA | 0.186 ± 0.069
GGAGAGGAUACUAUACAAUCUACUACCUCA | 0.0116 ± 0.0062
GGAGUGGAUAACUAUACAACCUACUACCUCA | 0.0101 ± 0.0044
GGAGACCUAACUAUACAAACUACUACCUCA | 0.0044 ± 0.0038
GGAGACGAUACUAUACAACCUACGUACCUCA | 0.00418 ± 0.0019
GGAGACGAUACUAUACAACCUAGUACCACA | 0.00488 ± 0.0029
GGAGAGCAUACUAUACAACCUACAACCUCA | 0.0026 ± 0.0017
GGAGACGAUACUAUACGACCUACUACCUCA | 0.0807 ± 0.028
GGAGUGGAUACUAUAAAACCUACUACCUCA | 0.00522 ± 0.0025
GGAGACCAUUCUAUACAACCUACUUCCUCA | 0.00372 ± 0.0035
GGAGUGGAUACUUUACAACCUUCUACCUCA | 0.00301 ± 0.0026
GGAGAGGAUACUAUACAACCUAGAACCUCA | 0.00379 ± 0.0022
GGAGACCUAUGGAUACAACCUACUACCUCA | 0.00946 ± 0.005
GGAGACCUAACUAUACAACCUACUACGUCA | 0.00274 ± 0.0023
GGAGACGAUACUAUACUACCUACUAGCUCA | 0.00251 ± 0.0018
GGAGAGGAUCCUAUACAACCUACUACCUCA | 0.0886 ± 0.046
GGAGAGGAUACUAUACAACCUACUACCAUCA | 0.00705 ± 0.0029
GGAGUGGAUACUAUACAACCUCUACCUCA | 0.0673 ± 0.023
GGAGACCAUACUAUACAACCUAGUACGUCA | 0.00483 ± 0.0024
GGAGUGGAUACUAUACAACGUACUACGUCA | 0.0036 ± 0.0015
